We go through 17 compounds from PubChem BioAssay (NCATS).

Common to all, as to experiment: qHTS profiling for inhibitors of Plasmodium falciparum proliferation (AID 504749); also: nearly all actives have a fitted effect of over 60% in size
Details in all cases: P. falciparum in erythrocytes, SYBR Green DNA, 72 h; series mostly up to 28.7 µM
A general note: Quantitative high-throughput screening tests each substance at several concentrations.

The subject of one assay is CP262. An outline of the steps: (§1)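 SYBR Green fluorescence (ex 485 nm, em 535 nm) reports parasite DNA after 72 h compound exposure of infected red cells at 0.3% parasitemia, 2.5% hematocrit; signal normalized to 0.29 uM artemisinin and vehicle wells.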
The next assay relates to CP265. An outline of the steps:
as §1

For a further assay, the system named is CP268. The essentials: as §1
For another assay, the system named is CP269. An outline of the steps: as §1
The subject of another assay is CP286. The essentials:
as §1

A further assay deals with CP291. The essentials: as §1
Another assay concerns CP297. An outline of the steps:
as §1

The next assay has as its system CP305. The essentials:
as §1

The next assay concerns CP315. An outline of the steps: as §1
Another assay has as its system CP325. An outline of the steps: as §1
The next assay concerns CP329. The essentials: as §1
In a further assay the test system is CP335. An outline of the steps: as §1
A further assay deals with DFO2036. An outline of the steps: as §1
For another assay, the system named is DIV14. The essentials: as §1
The test system of another assay is DIV17. The essentials: as §1
The subject of the next assay is DIV30. The essentials: as §1
For the next assay, the system named is Dd2. The essentials:
as §1

The subject of the next assay is ECU. The essentials: as §1
Another assay deals with FAB9. The essentials:
as §1

The test system of a further assay is CP266. The essentials: as §1

The structures appear in SMILES notation. Results filed as inconclusive are left out. Calls of active or inactive are those of the source. Calls follow the shape of the dose curve; as a rule, active = well fitted inhibition curve with a large enough effect; inconclusive = small, poorly fitted or top-dose-only effect; inactive = flat fitted curve, though single readings scatter.
Potency is read from the fitted curve at half-maximal effect.

Take `O=C(O)c1cc(-c2ccccc2)nc2ccccc12`: the compound was classed as inactive in the assay on CP262, in the assay with CP268, in the assay with CP269, with CP286, in the assay on CP291 and with CP315. Also, the compound was called inactive in the assay with CP325, in the assay with CP329, with DFO2036, in the assay with DIV30 and with FAB9. For the same compound, the Potency entry in the assay on CP265, in the assay with CP297, with CP305, with CP335, with DIV14 and with DIV17 was “inactive” in each case. Moreover, the Potency entry with Dd2 and in the assay with ECU was “inactive” in each case.

Regarding `O=C(O)c1c(Cl)c(Cl)c(Cl)c(Cl)c1-c1c2cc(I)c(=O)c(I)c-2oc2c(I)c(O)c(I)cc12`, the outcome in the assay on CP262, with CP266, in the assay with CP268, in the assay on CP269, with CP286 and in the assay with CP291 was inactive. Also, the result with CP315, in the assay on CP325, in the assay with CP329, in the assay on DFO2036, in the assay with DIV30 and with FAB9 was inactive. The Potency entry in the assay on CP265, with CP305, with CP335, in the assay with DIV14, in the assay with DIV17 and in the assay with Dd2 was “inactive” each time. In addition, the Potency result in the assay with ECU was “inactive”.

With `CC/C(=C(\c1ccccc1)c1ccc(OCCN(C)C)cc1)c1ccccc1`, the compound was called inactive with CP262, in the assay with CP266, in the assay on CP315, with CP329, in the assay on DFO2036 and in the assay with FAB9. Moreover, the Potency result in the assay on CP297 is “inactive”. In addition, the Potency in the assay on DIV14 was 13.5 µM (active).

Consider `Clc1ccc(Cn2c(CN3CCCC3)nc3ccccc32)cc1`, for which the outcome in the assay with CP262, in the assay on CP266, in the assay on CP268, with CP269, with CP286 and with CP291 was inactive. The call in the assay with CP315, with CP325, with CP329, in the assay on DFO2036 and with FAB9 was inactive. Further, the Potency entry in the assay with CP265, in the assay with CP305, in the assay with CP335, with Dd2 and with ECU was “inactive” throughout.

For `CN(C)CCC(c1ccccc1)c1ccccn1` (configuration not stated), the compound was classed as inactive in the assay on CP262, with CP266, with CP286, in the assay with CP315, in the assay with CP325 and with DFO2036. Besides, the compound was called inactive in the assay on FAB9. Further, the Potency with CP265 was 12.6 µM (active); in the assay on CP335, 7.57 µM (active); in the assay with DIV14, 6.75 µM (active); in the assay with DIV17 it was 9.53 µM (active). The Potency result in the assay on Dd2 and in the assay on ECU was “inactive” in each case.

On to `CC(=O)CCCCn1c(=O)c2c(ncn2C)n(C)c1=O`, for which the call with CP262, in the assay with CP266, with CP268, with CP269, in the assay with CP286 and in the assay on CP291 was inactive. For the same compound, the compound was called inactive in the assay on CP315, with CP325, in the assay on CP329, with DFO2036, in the assay on DIV30 and in the assay on FAB9. Moreover, the Potency entry in the assay with CP265, in the assay with CP297, with CP305, with CP335, in the assay on DIV14 and with DIV17 was “inactive” each time. In addition, the Potency entry with Dd2 and with ECU was “inactive” throughout.

For the compound `O=C(NCCN1CCOCC1)c1ccc(Cl)cc1`, the outcome with CP262, with CP266, in the assay with CP268, with CP269, in the assay on CP286 and with CP291 was inactive. Also, the compound was called inactive with CP315, in the assay on CP325, with CP329, in the assay on DFO2036, in the assay on DIV30 and with FAB9. Besides, the Potency result with CP265, with CP297, in the assay on CP305, in the assay on CP335, with DIV14 and in the assay on DIV17 was “inactive” throughout. Moreover, the Potency entry in the assay on Dd2 and with ECU was “inactive” in each case.

Regarding `CC1=C(/C=C/C(C)=C/C=C/C(C)=C/C(=O)Nc2ccc(O)cc2)C(C)(C)CCC1`, the Potency in the assay on CP297 was 13.5 µM (active); in the assay on CP305, 15.1 µM (active); with DIV14, 16.9 µM (active); in the assay with DIV17 it was 16.9 µM (active); in the assay on Dd2, 11.2 µM (active).

As for `CCN1CCC[C@H]1CNC(=O)c1cc(S(N)(=O)=O)ccc1OC`, the outcome in the assay on CP262, in the assay with CP266, in the assay with CP268, in the assay with CP269, in the assay with CP286 and in the assay with CP291 was inactive. The outcome with CP315, with CP325, in the assay on CP329, with DFO2036, in the assay with DIV30 and with FAB9 was inactive. Also, the Potency entry with CP265, in the assay with CP297, in the assay on CP305, with CP335, with DIV14 and in the assay with DIV17 was “inactive” throughout. The Potency entry with Dd2 and in the assay on ECU was “inactive” each time.

Turning to `COc1ccccc1N1CCN(CCCNc2cc(=O)n(C)c(=O)n2C)CC1`, the compound was classed as inactive with CP262, with CP266, with CP268, with CP269, in the assay on CP286 and in the assay on CP291. In addition, the outcome with CP315, in the assay with CP325, in the assay with CP329, with DFO2036, in the assay on DIV30 and in the assay on FAB9 was inactive. For the same compound, the Potency result in the assay with CP265, in the assay on CP297, with CP305, with CP335, in the assay with DIV14 and in the assay on DIV17 was “inactive” throughout. The Potency result in the assay on Dd2 and with ECU was “inactive” each time.

Take `CCN(CC)CCOC(=O)c1ccc(N)cc1`: the outcome with CP262, in the assay on CP266, in the assay with CP268, in the assay on CP269, in the assay on CP286 and with CP291 was inactive. In addition, the call in the assay on CP315, with CP325, in the assay with CP329, in the assay with DFO2036, in the assay on DIV30 and with FAB9 was inactive. Also, the Potency result in the assay on CP265, in the assay on CP297, in the assay with CP305, with CP335, in the assay with DIV14 and in the assay on DIV17 was “inactive” each time. Moreover, the Potency entry in the assay on Dd2 and in the assay on ECU was “inactive” each time.

For the compound `CC1(C)O[C@H]2C[C@@H]3[C@H]4CCC5=CC(=O)C=C[C@]5(C)[C@@]4(F)[C@@H](O)C[C@]3(C)[C@]2(C(=O)CO)O1`, the compound was called inactive in the assay with CP262, in the assay on CP268, in the assay with CP269, with CP286, in the assay with CP291 and in the assay on CP315. Besides, the outcome in the assay on CP325, with CP329, in the assay on DFO2036 and in the assay with FAB9 was inactive. For the same compound, the Potency entry with CP265, with CP305, with CP335, in the assay with DIV17, in the assay with Dd2 and with ECU was “inactive” in each case.

As to `Cc1cnc(C(=O)O)c[n+]1[O-]`, the call in the assay with CP262, with CP268, with CP269, with CP286, with CP291 and with CP315 was inactive. Besides, the compound was classed as inactive in the assay with CP325, with CP329, in the assay with DFO2036, in the assay with DIV30 and in the assay on FAB9. In addition, the Potency result in the assay with CP265, in the assay on CP297, in the assay with CP305, in the assay with CP335, with DIV14 and with DIV17 was “inactive” each time. Besides, the Potency result in the assay on Dd2 and in the assay with ECU was “inactive” each time.

As for `CC(=O)c1ccc(S(=O)(=O)NC(=O)NC2CCCCC2)cc1`, the compound was classed as inactive with CP262, with CP266, with CP268, in the assay with CP269, with CP286 and in the assay on CP291. For the same compound, the outcome with CP315, in the assay with CP325, in the assay on CP329, in the assay on DFO2036, in the assay on DIV30 and in the assay on FAB9 was inactive. The Potency entry with CP265, in the assay with CP297, in the assay on CP305, in the assay with CP335, in the assay with DIV14 and in the assay on DIV17 was “inactive” in each case. Besides, the Potency result with Dd2 and in the assay on ECU was “inactive” each time.

Take `Cc1cccc(C)c1OCC(C)N` (configuration not stated): the compound was called inactive in the assay on CP262, in the assay on CP286, in the assay on CP315, in the assay with CP329, with DFO2036 and in the assay with FAB9. In the assay with ECU, the Potency result was “inactive”.

Consider `CCCCCN(C)CCC(O)(P(=O)(O)O)P(=O)(O)O`, for which the outcome in the assay on CP262, in the assay with CP266, in the assay with CP268, with CP269, in the assay with CP286 and with CP291 was inactive. The result with CP315, with CP325, in the assay with CP329, in the assay with DFO2036, in the assay on DIV30 and in the assay on FAB9 was inactive. In addition, the Potency entry in the assay with CP265, in the assay on CP297, with CP305, in the assay with CP335, in the assay with DIV14 and with DIV17 was “inactive” throughout. Also, the Potency entry in the assay on Dd2 and in the assay with ECU was “inactive” in each case.

As for `CCN(CC)C(=O)c1ccc(O)c(OC)c1`, the compound was classed as inactive in the assay with CP262, in the assay on CP266, in the assay on CP268, with CP269, in the assay with CP286 and in the assay on CP291. Further, the compound was classed as inactive with CP315, in the assay with CP325, with CP329, in the assay with DFO2036, in the assay with DIV30 and in the assay with FAB9. The Potency result with CP265, with CP297, in the assay with CP305, with CP335, with DIV14 and with DIV17 was “inactive” throughout. The Potency entry in the assay on Dd2 and in the assay with ECU was “inactive” each time.
